Screens from PubChem BioAssay.
Cruzain inh Det: qHTS Assay for Promiscuous and Specific Inhibitors of Cruzain (with detergent); purified cruzain, Z-FR-AMC fluorescence, 0.01% Triton; Potency, µM, for the others: max response, negative = inhibition, actives largely listed as inhibitors; 0.43% of 200,000 active; AID 1478, 2009;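 also: plate controls were neutral wells for no effect and buffer without enzyme for full effect; nearly all actives have a fitted effect of over 40% in size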
Target sequence (P25779 123-467 limits assumed): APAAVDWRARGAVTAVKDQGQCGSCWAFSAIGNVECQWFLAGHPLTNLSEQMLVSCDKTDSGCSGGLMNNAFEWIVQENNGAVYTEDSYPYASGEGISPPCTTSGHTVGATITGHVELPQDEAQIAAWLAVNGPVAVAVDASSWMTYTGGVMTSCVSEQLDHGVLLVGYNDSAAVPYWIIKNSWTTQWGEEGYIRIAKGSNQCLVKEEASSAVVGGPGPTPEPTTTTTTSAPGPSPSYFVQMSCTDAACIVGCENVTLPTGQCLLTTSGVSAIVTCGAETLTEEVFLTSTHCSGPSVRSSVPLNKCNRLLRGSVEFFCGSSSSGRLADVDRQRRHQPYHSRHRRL
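Compounds were screened in titration against cruzain (1.5 nM) with 0.01% Triton X-100 to counter colloidal aggregation. Activity was the AMC fluorescence increase over 60 s after adding 2 uM Z-FR-AMC at pH 5.5.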
Cruzain noTriton: qHTS Assay for Promiscuous and Specific Inhibitors of Cruzain (without detergent); AID 1476, 2009; purified cruzain, Z-FR-AMC fluorescence, no detergent; 2.3% of 200,000 active; Potency, µM, inactives show max response, negative = inhibition, usual class: inhibitors; Cruzipain (Trypanosoma cruzi), P25779;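 also: plate controls were enzyme without inhibitor for no effect and buffer without enzyme for full effect; nearly all actives have a fitted effect of over 40% in size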
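Detergent-free condition (0.00005% Triton X-100) in acetate buffer pH 5.5 with DTT. 1.5 nM enzyme and compound were pre-mixed 15 min, then 2 uM Z-FR-AMC substrate added; reaction progress from fluorescence change between first and third reads (60 s).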
NS1 function inh: qHTS Assay for Inhibitors of Influenza NS1 Protein Function; Potency, µM (doses to about 46.1 µM), for inactives: top-dose activity, positive = more growth; 0.4% of 270,000 active; AID 2326, 2010; calls by dose curve; also: actives are rising curves; nearly all actives have a fitted effect of over 50% in size
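In this qHTS, NS1 from influenza A is expressed in budding yeast, where it slows growth. Cells are switched from glucose to 2% galactose medium (pH 6.0, -URA), treated with compound, and growth recovery is read at OD600.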
An asterisk follows results filed as active; ? = inconclusive; / = no result given. The full list was thinned out, with hits kept by preference. Unless noted, calls follow the shape of the dose curve; as a rule, active = well fitted curve in the direction sought with a large enough effect; inconclusive = small, poorly fitted or top-dose-only effect, or another doubt; inactive = no such curve, though single readings can be large; an effect the other way counts as inactive or inconclusive. Potency is read from the fitted curve at half-maximal effect.

SMILES	Cruzain inh Det	Cruzain noTriton	NS1 function inh
Cc1c(/C=C(\C#N)c2nn(-c3ccccc3)c(N)c2C#N)c2ccccc2n1Cc1ccc(F)cc1	-1%	4µM*	-1%
Cc1ccc(CNC(=O)c2cc3c(=O)n4ccccc4nc3n(CC3CCCO3)c2=N)cc1 (stereo unspecified)	?	-4%	-3%
Cc1cccc(C2=NN(c3ccccc3)[C@@H](C(=O)N3CCOC3=O)[C@@H]2C)c1	0%	1%	/
CN(C)C(CNC(=O)c1cnc(Cl)c(Cl)c1)c1ccccc1 (stereo unspecified)	/	/	6%
CCOc1ccc(CCNC(=O)Cn2c(-c3cccs3)cc3cc(F)ccc32)cc1OCC	-3%	15%	/
Cc1cc(C(=O)COC(=O)c2cc(Cl)ccc2N)c(C)n1Cc1ccco1	-10%	25µM*	22%
O=C(c1ccc(Cl)cc1)N(c1ccccn1)C1CCCCC1	/	/	-9%
C/C(=N\Nc1ccc(S(=O)(=O)Nc2ccc(Cl)cc2)cc1[N+](=O)[O-])c1ccc(N2CCOCC2)cc1	-6%	10µM*	6%
CC1(C)Cc2c(C#N)c(NCCO)nc(-c3ccco3)c2CO1	/	/	5%
c1cn2cc(CSC3CCCCC3)nc2s1	-1%	-4%	-89%
O=C(COC(=O)C1CC1)NC(=O)NCc1ccccc1	/	/	2%
COc1ccc(C)cc1NC(=O)c1sc2ncnc(N3CCN(c4ccccn4)CC3)c2c1C	/	/	3%
OCCNc1cc(-n2nc(-c3ccccc3)cc2-c2ccccc2)ncn1	-4%	?	-9%
Cc1ccc(C)c(NC(=O)c2cc(S(=O)(=O)N3CCc4ccccc4C3)ccc2F)c1	2%	-3%	/
CC(=O)NCCc1nc2ccccc2n1Cc1cccc(C)c1	/	/	2%
O=C(NCCc1cn2ccsc2n1)C1CCCCC1	-7%	13µM*	-20%
CC1=NN(C(N)=S)C(=O)C1N=Nc1ccc(C)cc1C (stereo unspecified)	-17%	?	-206%
O=C(Nc1ccc(F)cc1F)c1cc2ccc3cccnc3c2[nH]1	-2%	25µM*	/
CC1=NN(C(N)=S)C(=O)C1N=Nc1c(C)cc(C)cc1C (stereo unspecified)	-27%	13µM*	-131%
CC(C)Cn1nnnc1S(=O)(=O)Cc1cccc(C#N)c1	3%	-1%	/
O=C(COC(=O)c1ccco1)Nc1nc2c(F)c(F)c(F)cc2s1	/	/	-8%
CCc1ccc(OCCCSc2nc(-c3ccc(C(C)(C)C)cc3)nc3cc(=O)[nH]n23)cc1	-6%	6.3µM*	/
Cc1ccc(S(=O)(=O)NC2=NCN(Cc3ccccc3)CN2)cc1	1%	-4%	-1%
O=C(N/N=C\c1ccc(-c2ccccc2[N+](=O)[O-])o1)C1COc2ccccc2O1 (stereo unspecified)	-11%	?	9%
O=C(NNS(=O)(=O)c1ccccc1[N+](=O)[O-])c1ccncc1	0%	17%	6%
SMILES	Cruzain inh Det	Cruzain noTriton	NS1 function inh
CCC(NC(=O)Cc1c(C)c2c(cc(C)c3c(C)c(C)oc32)oc1=O)C(=O)O (stereo unspecified)	/	/	1%
CCOC(=O)c1ccc(N2C(=O)c3[nH]nc(-c4ccc(OC)cc4)c3C2c2ccc(C)cc2)cc1 (stereo unspecified)	-2%	25µM*	/
COc1cc2c(cc1NC(=O)C(C)N1CCN(S(=O)(=O)c3ccccc3[N+](=O)[O-])CC1)oc1ccccc12 (stereo unspecified)	3%	0.79µM*	1%
O=C(Nc1cccnc1)c1ccc(N2CCCC2)c([N+](=O)[O-])c1	/	/	1%
COc1ccc(N2CCN(S(=O)(=O)c3cccc(C(F)(F)F)c3)CC2)cc1	2%	-2%	-1%
Cc1ccc(Cc2cnc(N3C(=N)SC(c4ccccc4)C3=O)s2)cc1 (stereo unspecified)	0%	?	5%
CC(=O)N1CCc2cc(S(=O)(=O)CCC(=O)N3CCC(C)CC3)ccc21	/	/	2%
O=C(O)c1ccc(Nc2nc(-c3cccnc3)nc3ccccc23)cc1	/	/	12%
CN1C(=O)/C(=C/c2ccc3c(c2)OCO3)N=C1c1ccccc1	-11%	-7%	11%
O=C1CCC/C(=N\NC(=O)c2ccc(COc3cccc4cccnc34)cc2)C1	-4%	6%	23%
COC(=O)/C(=C/c1ccco1)NC(=O)c1ccccc1	-11%	7%	8%
COc1ccc(CCNC(=O)C(C)n2nc(C)c3sc4ccccc4c3c2=O)cc1OC (stereo unspecified)	-5%	32µM*	/
COc1ccc(-c2nnn(CC(=O)c3c[nH]c4ccccc34)n2)cc1OC	1%	0%	-7%
Cc1ccc(C(=O)N/C(=C/c2ccco2)C(=O)OCN2C(=O)c3ccccc3C2=O)cc1	0.35µM*	0.4µM*	-7%
Nc1c(C(=O)NCCCc2ccccc2)c2nc3ccccc3nc2n1Cc1cccs1	6%	6.3µM*	25%
COc1ccc(C(Cl)=C(c2ccc(OC)cc2)c2ccc(OC)cc2)cc1	-5%	20µM*	-10%
COc1ccc(CNC(=O)c2ccc3c(c2)N(C)C(=O)CS3=O)cc1 (stereo unspecified)	0%	-11%	14µM*
O=C1OCCN1C(=O)[C@H]1[C@H](c2ccc([N+](=O)[O-])cc2)C(c2ccccc2)=NN1c1ccccc1	4%	?	/
Cc1cccc(CSc2ccc3nnc(-c4cccs4)n3n2)c1	-4%	32µM*	-1%
COc1cccc(Nc2sc(C(=O)c3ccc(Cl)cc3)c(N)c2C(=O)NCc2ccc(C)cc2)c1	0%	?	/
Cc1nc2ccccc2n1CC(=O)NN	/	/	3%
Cc1ccc([N+](=O)[O-])cc1N(CC(=O)NCC1CCCO1)S(C)(=O)=O (stereo unspecified)	/	/	4%
Fc1ccc(CSc2ccc3nnc(-c4cccs4)n3n2)cc1	-2%	?	-2%
COc1ccccc1NC(=O)CCC(=O)c1ccc(-c2ccccc2)cc1	-7%	-3%	11%
O=S(=O)(c1ccc(Cl)cc1)c1nc(-c2ccccc2Br)oc1NCc1ccccc1	-7%	?	/
SMILES	Cruzain inh Det	Cruzain noTriton	NS1 function inh
COc1ccc(-c2nc(CSc3nncn4c3cc3oc(C)cc34)c(C)o2)cc1	-4%	1%	/
COc1ccccc1N(C(=O)c1cncc(Br)c1)c1nc(-c2ccc(C)cc2)cs1	-2%	13µM*	25%
O=C(CSc1ncnc2c1cnn2-c1ccc(Cl)cc1)NCc1ccc2c(c1)OCO2	3%	13µM*	1%
COc1cc(/C=N/NC(=O)c2ccc(=O)[nH]n2)ccc1O	-7%	-6%	1%
COc1ccccc1-c1cc(C(=O)N/N=C/c2cccs2)c2ccccc2n1	-10%	-13%	16%
O=C(Nc1ccc2ccccc2c1)c1nn(C23CC4CC(CC(C4)C2)C3)cc1Br	4%	10µM*	2%
O=C(CNC(=O)c1ccccc1Cl)OCc1cc(=O)n2ccsc2n1	25µM*	13µM*	/
COc1ccc2nc(-c3cccc(N)c3)[nH]c2c1	-15%	-20%	15%
CC(c1ccccc1)N1CCn2c(nc3cc(NC(=O)c4cccs4)ccc32)C1 (stereo unspecified)	-4%	32µM*	-56%
CC1CCN(C(=O)CSc2nnc(N)s2)CC1	/	/	12%
COc1ccccc1NC(=S)NNC(=O)c1nn(C)c(C)c1Br	-2%	-2%	-14%
Cc1ccc(S(=O)(=O)CCC(=O)OCC(=O)Nc2ncc(Cl)cc2Cl)cc1	-18%	-15%	-12%
Cc1cc2nn(-c3cccc4ccccc34)nc2cc1N	-3%	16µM*	-48%
